# Article PMC11062922 (Nature Chemical Biology, 2023)
# Where two headings read alike, the source gives them in different places.
# Experiments:
# Details in all cases: read-out: apparent Kd, n = 1
# [1] = system: MAPK10
# [2] = system: PBK
# [3] = system: PDGFRB
# [4] = system: PRKAA1
# [5] = compound concentrations:100 nM and 1000 nM (sheet 'Lestaurtinib' of Supplementary Table 1),run:Lestaurtinib_02487_R1,Plate:MR012
# [6] = compound concentrations:100 nM and 1000 nM (sheet 'Lestaurtinib' of Supplementary Table 1),run:Lestaurtinib_02584_R1,Plate:MR017
# [7] = compound concentrations:100 nM and 1000 nM (sheet 'Lestaurtinib' of Supplementary Table 1),run:Lestaurtinib_02584_R3,Plate:MR017
# [8] = compound concentrations:100 nM and 1000 nM (sheet 'Lestaurtinib' of Supplementary Table 1),run:Lestaurtinib_02601_R1,Plate:MR018
# [9] = compound concentrations:100 nM and 1000 nM (sheet 'Lestaurtinib' of Supplementary Table 1),run:Lestaurtinib_02606_R3,Plate:MR019
# [10] = compound concentrations:100 nM and 1000 nM (sheet 'Lestaurtinib' of Supplementary Table 1),run:Lestaurtinib_02724_R2,Plate:MR021
# [11] = compound concentrations:100 nM and 1000 nM (sheet 'Lestaurtinib' of Supplementary Table 1),run:Lestaurtinib_02741_R2,Plate:MR023
# [12] = compound concentrations:100 nM and 1000 nM (sheet 'Lestaurtinib' of Supplementary Table 1),run:Lestaurtinib_02748_R3,Plate:MR024
# [13] = compound concentrations:100 nM and 1000 nM (sheet 'Lestaurtinib' of Supplementary Table 1),run:Lestaurtinib_02766_R1,Plate:MR027
# [14] = compound concentrations:100 nM and 1000 nM (sheet 'Lestaurtinib' of Supplementary Table 1),run:Lestaurtinib_02795_R3,Plate:MR022
# [15] = compound concentrations:100 nM and 1000 nM (sheet 'Lestaurtinib' of Supplementary Table 1),run:Lestaurtinib_02896_R3,Plate:MR030
# [16] = compound concentrations:100 nM and 1000 nM (sheet 'Lestaurtinib' of Supplementary Table 1),run:Lestaurtinib_03172_R1,Plate:MR031
# [17] = compound concentrations:100 nM and 1000 nM (sheet 'Lestaurtinib' of Supplementary Table 1),run:Lestaurtinib_03172_R2,Plate:MR031
# [18] = compound concentrations:100 nM and 1000 nM (sheet 'Lestaurtinib' of Supplementary Table 1),run:Lestaurtinib_03252_R1,Plate:MR032
# [19] = compound concentrations:100 nM and 1000 nM (sheet 'Lestaurtinib' of Supplementary Table 1),run:Lestaurtinib_03252_R2,Plate:MR032
# [20] = compound concentrations:100 nM and 1000 nM (sheet 'Lestaurtinib' of Supplementary Table 1),run:Lestaurtinib_03260_R2,Plate:MR033
# [21] = compound concentrations:100 nM and 1000 nM (sheet 'Lestaurtinib' of Supplementary Table 1),run:Lestaurtinib_02741_R1,Plate:MR023
# [22] = compound concentrations:100 nM and 1000 nM (sheet 'Lestaurtinib' of Supplementary Table 1),run:Lestaurtinib_02896_R2,Plate:MR030
substance,measurement,setting,value
Lestaurtinib,potency estimated from few doses,"[1]; compound concentrations:100 nM and 1000 nM (sheet 'Lestaurtinib' of Supplementary Table 1),run:Lestaurtinib_02482_R1,Plate:MR011",0.469 µM
same,potency estimated from few doses,"[1]; compound concentrations:100 nM and 1000 nM (sheet 'Lestaurtinib' of Supplementary Table 1),run:Lestaurtinib_02482_R2,Plate:MR011",0.898 µM
same,potency estimated from few doses,"[1]; compound concentrations:100 nM and 1000 nM (sheet 'Lestaurtinib' of Supplementary Table 1),run:Lestaurtinib_02482_R3,Plate:MR011",0.612 µM
same,potency estimated from few doses,[1]; [5],0.798 µM
same,potency estimated from few doses,"[1]; compound concentrations:100 nM and 1000 nM (sheet 'Lestaurtinib' of Supplementary Table 1),run:Lestaurtinib_02487_R2,Plate:MR012",0.744 µM
same,potency estimated from few doses,"[1]; compound concentrations:100 nM and 1000 nM (sheet 'Lestaurtinib' of Supplementary Table 1),run:Lestaurtinib_02566_R1,Plate:MR014",0.712 µM
same,potency estimated from few doses,"[1]; compound concentrations:100 nM and 1000 nM (sheet 'Lestaurtinib' of Supplementary Table 1),run:Lestaurtinib_02572_R1,Plate:MR015",0.896 µM
same,potency estimated from few doses,"[1]; compound concentrations:100 nM and 1000 nM (sheet 'Lestaurtinib' of Supplementary Table 1),run:Lestaurtinib_02577_R2,Plate:MR016",0.636 µM
same,potency estimated from few doses,"[1]; compound concentrations:100 nM and 1000 nM (sheet 'Lestaurtinib' of Supplementary Table 1),run:Lestaurtinib_02577_R3,Plate:MR016",0.743 µM
same,potency estimated from few doses,[1]; [6],0.744 µM
same,potency estimated from few doses,[1]; [7],0.692 µM
same,potency estimated from few doses,[1]; [8],0.819 µM
same,potency estimated from few doses,[1]; [9],0.845 µM
same,potency estimated from few doses,"[1]; compound concentrations:100 nM and 1000 nM (sheet 'Lestaurtinib' of Supplementary Table 1),run:Lestaurtinib_02624_R1,Plate:MR020",0.802 µM
same,potency estimated from few doses,"[1]; compound concentrations:100 nM and 1000 nM (sheet 'Lestaurtinib' of Supplementary Table 1),run:Lestaurtinib_02624_R2,Plate:MR020",1.32 µM
same,potency estimated from few doses,"[1]; compound concentrations:100 nM and 1000 nM (sheet 'Lestaurtinib' of Supplementary Table 1),run:Lestaurtinib_02624_R3,Plate:MR020",0.818 µM
same,potency estimated from few doses,"[1]; compound concentrations:100 nM and 1000 nM (sheet 'Lestaurtinib' of Supplementary Table 1),run:Lestaurtinib_02724_R1,Plate:MR021",0.87 µM
same,potency estimated from few doses,[1]; [10],0.518 µM
same,potency estimated from few doses,"[1]; compound concentrations:100 nM and 1000 nM (sheet 'Lestaurtinib' of Supplementary Table 1),run:Lestaurtinib_02724_R3,Plate:MR021",0.573 µM
same,potency estimated from few doses,[1]; [11],0.929 µM
same,potency estimated from few doses,"[1]; compound concentrations:100 nM and 1000 nM (sheet 'Lestaurtinib' of Supplementary Table 1),run:Lestaurtinib_02748_R1,Plate:MR024",0.747 µM
same,potency estimated from few doses,"[1]; compound concentrations:100 nM and 1000 nM (sheet 'Lestaurtinib' of Supplementary Table 1),run:Lestaurtinib_02748_R2,Plate:MR024",0.824 µM
same,potency estimated from few doses,[1]; [12],1.61 µM
same,potency estimated from few doses,"[1]; compound concentrations:100 nM and 1000 nM (sheet 'Lestaurtinib' of Supplementary Table 1),run:Lestaurtinib_02765_R1,Plate:MR026",0.795 µM
same,potency estimated from few doses,"[1]; compound concentrations:100 nM and 1000 nM (sheet 'Lestaurtinib' of Supplementary Table 1),run:Lestaurtinib_02765_R3,Plate:MR026",0.501 µM
same,potency estimated from few doses,[1]; [13],1.53 µM
same,potency estimated from few doses,[1]; [14],0.886 µM
same,potency estimated from few doses,"[1]; compound concentrations:100 nM and 1000 nM (sheet 'Lestaurtinib' of Supplementary Table 1),run:Lestaurtinib_02802_R2,Plate:MR029",1.41 µM
same,potency estimated from few doses,"[1]; compound concentrations:100 nM and 1000 nM (sheet 'Lestaurtinib' of Supplementary Table 1),run:Lestaurtinib_02896_R1,Plate:MR030",0.532 µM
same,potency estimated from few doses,[1]; [15],0.592 µM
same,potency estimated from few doses,[1]; [16],0.784 µM
same,potency estimated from few doses,[1]; [17],0.591 µM
same,potency estimated from few doses,[1]; [18],0.932 µM
same,potency estimated from few doses,[1]; [19],0.717 µM
same,potency estimated from few doses,[1]; [20],0.671 µM
same,potency estimated from few doses,"[2]; compound concentrations:100 nM and 1000 nM (sheet 'Lestaurtinib' of Supplementary Table 1),run:Lestaurtinib_02364_R3,Plate:MR002",2.31 µM
same,potency estimated from few doses,"[2]; compound concentrations:100 nM and 1000 nM (sheet 'Lestaurtinib' of Supplementary Table 1),run:Lestaurtinib_02381_R2,Plate:MR004",1.82 µM
same,potency estimated from few doses,"[2]; compound concentrations:100 nM and 1000 nM (sheet 'Lestaurtinib' of Supplementary Table 1),run:Lestaurtinib_02606_R1,Plate:MR019",1.97 µM
same,potency estimated from few doses,[2]; [9],2.12 µM
same,potency estimated from few doses,[2]; [21],1.53 µM
same,potency estimated from few doses,[2]; [12],1.44 µM
same,potency estimated from few doses,[2]; [13],1.69 µM
same,potency estimated from few doses,"[2]; compound concentrations:100 nM and 1000 nM (sheet 'Lestaurtinib' of Supplementary Table 1),run:Lestaurtinib_02766_R3,Plate:MR027",1.76 µM
same,potency estimated from few doses,[2]; [22],1.58 µM
same,potency estimated from few doses,[2]; [15],1.97 µM
same,potency estimated from few doses,[2]; [16],1.81 µM
same,potency estimated from few doses,"[2]; compound concentrations:100 nM and 1000 nM (sheet 'Lestaurtinib' of Supplementary Table 1),run:Lestaurtinib_03172_R3,Plate:MR031",1.84 µM
same,potency estimated from few doses,"[3]; compound concentrations:100 nM and 1000 nM (sheet 'Lestaurtinib' of Supplementary Table 1),run:Lestaurtinib_02364_R1,Plate:MR002",2.2 µM
same,potency estimated from few doses,"[3]; compound concentrations:100 nM and 1000 nM (sheet 'Lestaurtinib' of Supplementary Table 1),run:Lestaurtinib_02381_R1,Plate:MR004",1.57 µM
same,potency estimated from few doses,"[3]; compound concentrations:100 nM and 1000 nM (sheet 'Lestaurtinib' of Supplementary Table 1),run:Lestaurtinib_02407_R3,Plate:MR005",0.428 µM
same,potency estimated from few doses,"[3]; compound concentrations:100 nM and 1000 nM (sheet 'Lestaurtinib' of Supplementary Table 1),run:Lestaurtinib_02437_R2,Plate:MR007",0.717 µM
same,potency estimated from few doses,"[3]; compound concentrations:100 nM and 1000 nM (sheet 'Lestaurtinib' of Supplementary Table 1),run:Lestaurtinib_02437_R3,Plate:MR007",1.3 µM
same,potency estimated from few doses,"[3]; compound concentrations:100 nM and 1000 nM (sheet 'Lestaurtinib' of Supplementary Table 1),run:Lestaurtinib_02438_R2,Plate:MR008",2.02 µM
same,potency estimated from few doses,"[3]; compound concentrations:100 nM and 1000 nM (sheet 'Lestaurtinib' of Supplementary Table 1),run:Lestaurtinib_02438_R3,Plate:MR008",1.36 µM
same,potency estimated from few doses,"[3]; compound concentrations:100 nM and 1000 nM (sheet 'Lestaurtinib' of Supplementary Table 1),run:Lestaurtinib_02443_R1,Plate:MR009",1.57 µM
same,potency estimated from few doses,"[3]; compound concentrations:100 nM and 1000 nM (sheet 'Lestaurtinib' of Supplementary Table 1),run:Lestaurtinib_02443_R3,Plate:MR009",0.279 µM
same,potency estimated from few doses,"[3]; compound concentrations:100 nM and 1000 nM (sheet 'Lestaurtinib' of Supplementary Table 1),run:Lestaurtinib_02473_R1,Plate:MR010",0.982 µM
same,potency estimated from few doses,[3]; [5],0.998 µM
same,potency estimated from few doses,"[3]; compound concentrations:100 nM and 1000 nM (sheet 'Lestaurtinib' of Supplementary Table 1),run:Lestaurtinib_02496_R1,Plate:MR013",1.61 µM
same,potency estimated from few doses,"[3]; compound concentrations:100 nM and 1000 nM (sheet 'Lestaurtinib' of Supplementary Table 1),run:Lestaurtinib_02496_R3,Plate:MR013",1.53 µM
same,potency estimated from few doses,"[3]; compound concentrations:100 nM and 1000 nM (sheet 'Lestaurtinib' of Supplementary Table 1),run:Lestaurtinib_02566_R2,Plate:MR014",1.7 µM
same,potency estimated from few doses,"[3]; compound concentrations:100 nM and 1000 nM (sheet 'Lestaurtinib' of Supplementary Table 1),run:Lestaurtinib_02566_R3,Plate:MR014",1.62 µM
same,potency estimated from few doses,"[3]; compound concentrations:100 nM and 1000 nM (sheet 'Lestaurtinib' of Supplementary Table 1),run:Lestaurtinib_02577_R1,Plate:MR016",1.8 µM
same,potency estimated from few doses,[3]; [6],1.79 µM
same,potency estimated from few doses,"[3]; compound concentrations:100 nM and 1000 nM (sheet 'Lestaurtinib' of Supplementary Table 1),run:Lestaurtinib_02584_R2,Plate:MR017",1.59 µM
same,potency estimated from few doses,[3]; [7],1.99 µM
same,potency estimated from few doses,[3]; [8],1.82 µM
same,potency estimated from few doses,"[3]; compound concentrations:100 nM and 1000 nM (sheet 'Lestaurtinib' of Supplementary Table 1),run:Lestaurtinib_02601_R2,Plate:MR018",1.4 µM
same,potency estimated from few doses,"[3]; compound concentrations:100 nM and 1000 nM (sheet 'Lestaurtinib' of Supplementary Table 1),run:Lestaurtinib_02601_R3,Plate:MR018",1.97 µM
same,potency estimated from few doses,[3]; [10],0.749 µM
same,potency estimated from few doses,[3]; [21],1.37 µM
same,potency estimated from few doses,[3]; [11],1.34 µM
same,potency estimated from few doses,"[3]; compound concentrations:100 nM and 1000 nM (sheet 'Lestaurtinib' of Supplementary Table 1),run:Lestaurtinib_02741_R3,Plate:MR023",1.83 µM
same,potency estimated from few doses,"[3]; compound concentrations:100 nM and 1000 nM (sheet 'Lestaurtinib' of Supplementary Table 1),run:Lestaurtinib_02768_R3,Plate:MR028",1.58 µM
same,potency estimated from few doses,"[3]; compound concentrations:100 nM and 1000 nM (sheet 'Lestaurtinib' of Supplementary Table 1),run:Lestaurtinib_02795_R1,Plate:MR022",1.32 µM
same,potency estimated from few doses,[3]; [14],1.6 µM
same,potency estimated from few doses,"[3]; compound concentrations:100 nM and 1000 nM (sheet 'Lestaurtinib' of Supplementary Table 1),run:Lestaurtinib_02802_R1,Plate:MR029",1.59 µM
same,potency estimated from few doses,"[3]; compound concentrations:100 nM and 1000 nM (sheet 'Lestaurtinib' of Supplementary Table 1),run:Lestaurtinib_02802_R3,Plate:MR029",1.93 µM
same,potency estimated from few doses,[3]; [22],0.849 µM
same,potency estimated from few doses,[3]; [15],0.573 µM
same,potency estimated from few doses,[3]; [16],1.13 µM
same,potency estimated from few doses,[3]; [17],0.754 µM
same,potency estimated from few doses,[3]; [18],1.32 µM
same,potency estimated from few doses,[3]; [19],0.97 µM
same,potency estimated from few doses,"[3]; compound concentrations:100 nM and 1000 nM (sheet 'Lestaurtinib' of Supplementary Table 1),run:Lestaurtinib_03260_R1,Plate:MR033",1.57 µM
same,potency estimated from few doses,[3]; [20],1.93 µM
same,potency estimated from few doses,"[4]; compound concentrations:100 nM and 1000 nM (sheet 'Lestaurtinib' of Supplementary Table 1),run:Lestaurtinib_02339_R2,Plate:MR001",0.86 µM
same,potency estimated from few doses,"[4]; compound concentrations:100 nM and 1000 nM (sheet 'Lestaurtinib' of Supplementary Table 1),run:Lestaurtinib_02339_R3,Plate:MR001",1.33 µM
same,potency estimated from few doses,"[4]; compound concentrations:100 nM and 1000 nM (sheet 'Lestaurtinib' of Supplementary Table 1),run:Lestaurtinib_02364_R2,Plate:MR002",0.936 µM
